Screening results from PubChem.
SW480 rerep: induces DNA re-replication in SW480 colon adenocarcinoma cells. AID 624297. Potency, µM (series often up to 46.1 µM), without a hit: at the top dose re-replication activation, most hits filed as activators. SW480 DNA re-replication, Hoechst DNA content imaging, 48 h. 340,000 compounds, 1.8% hits; also: % of control where 0% means no effect; nearly all actives have a fitted effect of over 55% in size
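Quantitative HTS format with DMSO vehicle controls; 48 hr drug incubation at 37 C, then 40 min Hoechst staining and scanning imager measurement at 405 nm excitation.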
PINK1 expr mod: modulators of PINK1 expression | 410,000 compounds, 0.2% hits | PINK1 immunofluorescence, high-content cytometry, 24 h | Potency, µM (highest dose often 76.6 µM), without a hit: at the top dose activation (PINK1 increase), actives largely listed as activators; active = well fitted activation curve with a large enough effect; inconclusive = small, poorly fitted or top-dose-only effect; cell line not stated here; also: % of control where 0% means no effect; nearly all actives have a fitted effect of over 65% in size
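Measures PINK1 amount and localization on or inside mitochondria by immunofluorescence. Stable cells get compounds at 5 concentrations for 24 hours before fixation and staining; CCCP controls included.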
KB-3-1 tox: KB-3-1 parental cell cytotoxicity; Potency, µM (titrated, usually from 46.1 µM), usual class: cytotoxic; 400,000 compounds, 1.4% hits; KB-3-1 viability, CellTiter-Glo ATP luminescence, 72 h; AID 1347075; also: % is scaled to controls: 0 for no effect and ±100 for the full control effect; nearly all actives have a fitted effect of over 60% in size
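Parental KB-3-1 adenocarcinoma cells in phenol-red-free DMEM with 10% FBS were pin-treated with compounds at several concentrations, incubated 72 h at 37 °C, and viability read by CellTiter-Glo luminescence; concentration-effect curves were fitted after normalization.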
TSG101-PTAP inh: blocks PTAP/TSG101 interaction to inhibit HIV-1 budding | 340,000 tested, under 10 active | Potency, µM (highest dose often 115 µM), for inactives: at the highest dose activity change, negative = inhibition, usual class: inhibitors | Fluorescence polarization, FITC-PTAP peptide / Tsg101 binding | AID 493005 | Q99816; active = well fitted inhibition curve with a large enough effect in the main read-out, with a control signal flat, not every such curve was filed as active; inconclusive = small, poorly fitted or top-dose-only effect, or effect the other way, or a change in a side signal; inactive = no such curve, though single readings can be large or run the other way; also: % of control where 0% means no effect
Target sequence (Q99816 whole entry, looked up): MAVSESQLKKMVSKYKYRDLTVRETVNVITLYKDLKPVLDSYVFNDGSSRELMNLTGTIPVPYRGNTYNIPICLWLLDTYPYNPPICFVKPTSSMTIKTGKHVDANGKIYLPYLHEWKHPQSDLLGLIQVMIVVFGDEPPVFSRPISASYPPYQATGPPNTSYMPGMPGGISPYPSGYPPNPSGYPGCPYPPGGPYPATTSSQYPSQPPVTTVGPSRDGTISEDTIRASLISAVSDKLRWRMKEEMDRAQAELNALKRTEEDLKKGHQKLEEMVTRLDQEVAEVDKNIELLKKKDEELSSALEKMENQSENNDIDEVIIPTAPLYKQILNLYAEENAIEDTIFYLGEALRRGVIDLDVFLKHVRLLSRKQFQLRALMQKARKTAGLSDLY
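Fluorescence polarization binding of Tsg101 binding domain (10 uM final) to FITC-labeled PTAP peptide (50 nM final) in HEPES pH 7.5 buffer with NaCl, Tween 20, EDTA, TCEP. Compounds added before peptide; binding 20 min at RT.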
KB-V1 cytotox: kills drug-selected multidrug resistant KB-V1 cells. KB-V1 MDR cells viability, CellTiter-Glo, 72 h. Potency, µM (titrated, usually from 46.1 µM), hits mostly cytotoxic. 400,000 compounds, 3.4% hits. AID 1347076; also: % is scaled to controls: 0 for no effect and ±100 for the full control effect; nearly all actives have a fitted effect of over 60% in size
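Potencies derive from concentration-effect curves fitted to normalized luminescence (CellTiter-Glo) of KB-V1 cells treated for 72 h at 37 degrees C in phenol-red-free DMEM containing 10% FBS.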
MCF10A rereplic: DNA re-replication induction in MCF 10a cells. 350,000 compounds, 2.9% hits. Potency, µM (highest dose often 46.1 µM), for the others: top-dose activity, positive = re-replication, hits mostly activators. MCF 10A DNA re-replication, Hoechst nuclear intensity, 48 h. AID 624296; also: % of control where 0% means no effect; nearly all actives have a fitted effect of over 50% in size
* = called active by the depositor; i = inactive; ? = inconclusive; nt = not tested or not shown; ! = not active in a repeat; [ ] = remark or other dose. Shown are actives, neighbours in structure and some others; about 6.8% of the full set was active somewhere. Unless noted, calls follow the shape of the dose curve; as a rule, active = well fitted curve in the direction sought with a large enough effect; inconclusive = small, poorly fitted or top-dose-only effect, or another doubt; inactive = no such curve, though single readings can be large; an effect the other way counts as inactive or inconclusive. Potency is read from the fitted curve at half-maximal effect.

SMILES	SW480 rerep	PINK1 expr mod	KB-3-1 tox	TSG101-PTAP inh	KB-V1 cytotox	MCF10A rereplic
NC(=O)Nc1ccc(C(=O)OCC(=O)Nc2cccc(S(=O)(=O)NC3=NCCCCC3)c2)cc1	-24%	2%	i	-1%	i	4%
O=C1N/C(=C/c2ccc(N3CCOCC3)o2)C(=O)N1c1cccc(Cl)c1	4.6µM*	?	?	?	i	?
O=C(CCCCn1c(=O)c2ccccc2n(Cc2cccc(F)c2)c1=O)NCc1ccc2c(c1)OCO2	nt	9%	?	nt	?	nt
CCOc1ccc(C(=O)NC(C(=O)NCc2ccccc2OC)C(C)C)cc1 (stereo not given)	-2%	1%	i	-2%	i	-2%
Cc1ccc(O)c(NC(=S)NC(=O)/C=C/c2ccco2)c1	16µM*	11%	10µM*	-1%	?	11%
Cc1c(NC(=O)C(C)OC(=O)C23CC4CC(CC(Br)(C4)C2)C3)c(=O)n(-c2ccccc2)n1C (stereo not given)	-32%	2%	?	-1%	i	1.5µM*
Cc1ccccc1CN(C)CC(=O)Nc1ccccc1-c1ccccc1	12%	?	i	-2%	?	15µM*
CCOc1ccc2[nH]c(=O)c(C(c3nnnn3C3CCCCC3)N3CCN(C)CC3)cc2c1 (stereo not given)	-5%	-2%	i	-8%	i	2%
CN(c1ccccc1C(=O)O)S(C)(=O)=O	-4%	-1%	i	-4%	i	0%
CCN(CC)c1ccc(CNc2nc3ccccc3n2C(C)C)cc1	7%	22µM*	i	-7%	i	27%
Cc1cccc(NC(=O)CSc2nc(=O)n(CCN3CCOCC3)c3c2CCC3)c1	nt	0%	nt	nt	nt	nt
COc1cccc2cc(C(=O)NCCc3c(C)[nH]c4ccc(F)cc34)c(=O)oc12	nt	0%	i	nt	i	nt
O=C(NCC(c1ccco1)S(=O)(=O)c1cccs1)c1ccccc1 (stereo not given)	nt	1%	i	nt	i	nt
Cc1ccc(OC(=O)c2cc(-c3ccc4c(c3)OCCO4)on2)c(C)c1	nt	0%	nt	nt	nt	nt
Cn1nc(C(F)(F)F)c(/C=N/OC(=O)c2ccccc2)c1SCc1ccc(Cl)cc1	18%	1%	i	-3%	18µM*	?
CC(=O)c1ccc(N2CCN(S(=O)(=O)c3ccc4c(c3)CC(C)N4C(C)=O)CC2)cc1 (stereo not given)	-3%	1%	?	1%	8.2µM*	2%
O=C1C(=O)N(C2CCN(S(=O)(=O)c3ccc(F)cc3)CC2)CCN1Cc1ccccc1	nt	1%	i	nt	i	nt
CCc1cc(=O)oc2cc(C)cc(O)c12	12%	11%	i	-2%	i	-2%
CCc1cccc(C)c1NC(=O)c1cc2ccccc2o1	nt	6%	i	nt	i	nt
COc1ccc(-c2cc(C(=O)N/N=C/c3ccc4c(c3)OCO4)c3ccccc3n2)c(OC)c1	?	2%	i	-7%	i	?
Cc1ccc(-c2noc(C3CCCN(C(=O)c4ccccc4Br)C3)n2)cc1 (stereo not given)	-4%	-1%	?	-4%	18µM*	16%
CC(=O)c1ccc(Nc2cc(C)nc3ccccc23)cc1	18µM*	0%	?	-6%	?	?
O=C(CSc1nnc(-c2cccnc2)o1)Nc1cccc(F)c1	3.3µM*	5%	i	-4%	i	0%
N#CC1=C(N)C(C#N)(C#N)C(c2cccnc2)C2CN(C(=O)OCc3ccccc3)CC=C12 (stereo not given)	-3%[9.22 µM]	4%	i	-7%	?	?
CCOc1ccc2nc(NCCCNS(=O)(=O)c3ccc(F)cc3)c(C#N)cc2c1	?	-2%[38.3 µM]	18µM*	-4%	i	2.1µM*
SMILES	SW480 rerep	PINK1 expr mod	KB-3-1 tox	TSG101-PTAP inh	KB-V1 cytotox	MCF10A rereplic
CCN(CC)c1ccc([N+](=O)[O-])cc1C(=O)N1CCOCC1	-3%	1%	i	0%	i	21%
CCC/C=N/NC(=O)c1[nH]c2c([N+](=O)[O-])cccc2c1C	18µM*	11%	23µM*	-1%	i	6.5µM*
COc1ccc(Cc2nnc(NC(=O)c3cc(OC)cc(OC)c3)s2)cc1	102%	11%	i	3%	i	13µM*
Cn1c(SCC(=O)N2c3ccccc3Sc3ccc(Cl)cc32)nnc1-c1ccco1	1%	3%[38.3 µM]	i	0%	23µM*	?
Cc1c(NC(=O)C(C)OC(=O)c2cc(-c3cccc4ccccc34)nc3ccccc23)c(=O)n(-c2ccccc2)n1C (stereo not given)	-53%	4%	i	1%	9.2µM*	?
O=[N+]([O-])c1ccc(N2CCN(c3ccccc3F)CC2)c(S(=O)(=O)N2CCOCC2)c1	-6%	3%	i	-2%	7.3µM*	-2%
Cc1ccc(C(=O)O/N=C(\N)c2cccc([N+](=O)[O-])c2)cc1	-5%	0%[38.3 µM]	i	0%	i	1%
Cc1cc(C)c(S(=O)(=O)/N=C2\C=C(Nc3ccc(C(=O)O)cc3)C(=O)c3ccccc32)c(C)c1	?	-1%	?	?	i	17%
COc1ccc(Cn2c(=O)[nH]c3cc(C(=O)N4CCN(c5ccccc5OC)CC4)ccc3c2=O)cc1	?	3%	21µM*	-1%	?	13%
COc1cc(NC(=O)CCc2c(C)nn(-c3ccc(N4CCCCC4)nn3)c2C)cc(OC)c1OC	nt	3%	nt	nt	nt	nt
CCc1ccc(NC(=O)c2sc3nc(C)c(Cl)c(C)c3c2NC(=O)c2ccccc2OC)cc1	nt	0%	?	nt	i	nt
CCc1ccc(CN(Cc2cccnc2)C(=O)/C=C/c2ccc(OC)cc2)cc1	16%	1%	i	17%	?	18µM*
CCc1nn(CC(=O)N2CCN(c3cccc(C)c3C)CC2)c(=O)c2cc3sccc3n12	nt	1%	nt	nt	nt	nt
O=C(Nc1c(C(=O)N2CCN(c3ccc(F)cc3)CC2)oc2ccccc12)c1c(F)cccc1F	nt	-3%	i	nt	i	nt
O=C(COc1ccccc1C(=O)Nc1ccccc1)Nc1cccc(Cl)c1	nt	6%	nt	nt	nt	nt
CC(C)CCCCCCCCCCCCC(=O)NCC(=O)NC1C(O)C(O)C(Nc2ncnc3nc[nH]c23)OC1C(O)CO (stereo not given)	?	-6%	0.18µM*	-4%	0.16µM*	0%
O=C(Nc1cc(-c2ccccc2)[nH]n1)c1ccccc1	9.2µM*	0%	?	-5%	?	?
O=C(NCCc1ccccc1)C(c1cccs1)N(C(=O)c1csnn1)C1CC1 (stereo not given)	10%	1%	i	-9%	i	-5%
CC(=O)Nc1cc(C(=O)Nc2ccc3c(c2)N(C)C(=O)c2ccccc2S3)ccc1C	nt	16%	4.1µM*	nt	?	nt
Cc1[nH][nH]c(=O)c1C(c1ccc(-c2cccc(C(=O)O)c2)o1)c1c(C)[nH][nH]c1=O	-15%	0%	i	-2%	i	3%
CC(=O)N(CCC(Cc1ccccc1)c1ccc2c(c1)OCO2)Cc1ccc(Cl)cc1 (stereo not given)	?	?	?	-3%	?	16µM*
